Laboratory results published in PubChem BioAssay (NCATS).
Results filed as inconclusive are left out. Calls of active or inactive are those of the source. Calls follow the shape of the dose curve; as a rule, active = well fitted inhibition curve with a large enough effect; inconclusive = small, poorly fitted or top-dose-only effect; inactive = flat fitted curve, though single readings scatter.

Columns and labels:
Assay in all cases: qHTS profiling for inhibitors of Plasmodium falciparum proliferation (AID 504749); also: nearly all actives have a fitted effect of over 60% in size
Conditions in all cases: P. falciparum in erythrocytes, SYBR Green DNA, 72 h; series mostly up to 28.7 µM
[1] = tested on: ATS95
Summary of the method: (§1)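 Three-day growth assay of blood-stage parasites in erythrocytes (0.3% parasitemia, 2.5% hematocrit) at 37 C, 5% CO2, quantified by SYBR Green DNA staining after overnight detergent lysis.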

[2] = tested on: C2A
Summary of the method: as §1

[3] = tested on: CP215
Summary of the method: as §1

[4] = tested on: CP237
Summary of the method: as §1

[5] = tested on: CP238
Summary of the method: as §1

[6] = tested on: CP250
Summary of the method: as §1

[7] = tested on: CP252
Summary of the method: as §1

[8] = tested on: CP256
Summary of the method: as §1

[9] = tested on: CP262
Summary of the method: as §1

[10] = tested on: CP266
Summary of the method: as §1

[11] = tested on: CP268
Summary of the method: as §1

[12] = tested on: CP269
Summary of the method: as §1

[13] = tested on: CP305
Summary of the method: as §1

[14] = tested on: CP325
Summary of the method: as §1

[15] = tested on: CP329
Summary of the method: as §1

[16] = tested on: CP335
Summary of the method: as §1

[17] = tested on: DIV30
Summary of the method: as §1

[18] = tested on: Dd2
Summary of the method: as §1

[19] = tested on: PAD
Summary of the method: as §1

[20] = tested on: SC27B
Summary of the method: as §1

Measured: Potency
Potency is read from the fitted curve at half-maximal effect.

CCCCC(=O)N(Cc1ccc(-c2ccccc2-c2nn[nH]n2)cc1)C(C(=O)O)C(C)C (stereo not given)
active: [16] 6.01 µM
inactive: all other assays above

O=C(CC1NCCC[C@H]1O)Cn1cnc2cc(Br)c(Cl)cc2c1=O (stereo not given in full)
inactive: [9]
active: [1] 2 µM | [2] 3.16 µM | [3] 3.79 µM | [4] 3.55 µM | [5] 3.98 µM | [6] 2.82 µM | [7] 1.12 µM | [8] 3.16 µM | [10] 3.79 µM | [11] 3.38 µM | [12] 2.69 µM | [13] 3.38 µM | [14] 3.38 µM | [15] 3.38 µM | [16] 0.601 µM | [17] 3.38 µM | [18] 0.708 µM | [19] 2.24 µM | [20] 11.2 µM
